{
  "source": "the supplement of paper PMC8866396",
  "note": "± gives the standard deviation of the averaged measurements.",
  "data": [
    {"system": "IL-6-GFP PC-9GR", "experiment": "cell viability (CCK-8 OD) relative to DMSO control (fraction of control); higher = more viable cells", "conditions": "compound concentration: 10 uM; treatment time: 48 h", "method_in_brief": "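PC-9 and PC-9GR lung cancer cells carrying a lentiviral construct that overexpresses IL-6-GFP were seeded in 96-well plates at 3000 cells/well. Every compound in a purchased 510-compound library was applied at a final 10 μM for 48 h, and a parallel set of plates was kept for GFP imaging. Cell viability was read by CCK-8 absorbance, taking each well's optical density as a ratio to the vehicle control well. Two independent replicates were run.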", "values": [
      {"smiles": "CC1Oc2cc(cnc2N)-c2c(nn(C)c2C#N)CN(C)C(=O)c2ccc(F)cc21", "note": "(stereo not drawn)", "cell viability": "0.802 ± 0.14"},
      {"smiles": "C=CC1CC1(NC(=O)C1CC(Oc2ncc(OC)c3ccc(Cl)cc23)CN1C(=O)C(NC(=O)OC(C)(C)C)C(C)(C)C)C(=O)NS(=O)(=O)C1CC1", "note": "(stereo not drawn) [Asunaprevir]", "cell viability": "1.24 ± 0.26"},
      {"smiles": "CN1CCN(C(c2ccccc2)c2ccccc2)CC1.Cl.Cl", "note": "[Cyclizine 2HCl]", "cell viability": "1.06 ± 0.31"},
      {"smiles": "C#Cc1cccc(Nc2ncnc3cc(OCCOC)c(OCCOC)cc23)c1.Cl", "note": "[Erlotinib HCl (OSI-744)]", "cell viability": "0.817 ± 0.21"},
      {"smiles": "N#CC1(c2ccc(NC(=O)c3cccnc3NCc3ccncc3)cc2)CCCC1", "note": "[Apatinib]", "cell viability": "0.0432 ± 0.2"},
      {"smiles": "O=C(c1ccc(OCCN2CCCCC2)cc1)c1c(-c2ccc(O)cc2)sc2cc(O)ccc12", "note": "[Raloxifene]", "cell viability": "0.849 ± 0.1"},
      {"smiles": "Cc1ccc(NC(=O)c2ccc(CN3CCN(C)CC3)cc2)cc1Nc1nc(-c2cccnc2)cs1", "note": "[Masitinib (AB1010)]", "cell viability": "0.268 ± 0.05"},
      {"smiles": "CC(CN1c2ccccc2Sc2ccccc21)N(C)C.Cl", "note": "(stereo not drawn) [Promethazine HCl]", "cell viability": "0.929 ± 0.013"}
    ]}
  ]
}
